The values below come from PubChem BioAssay (NCI).

About 83,000 compounds went through this panel and 20% of them were active in at least one assay; those are over-represented in the sample as a whole.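 Assay: single dose, 48 h. Readout: percent growth (0 = no net growth; negative = cell death). Active: <10.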 Unmarked numbers belong to inactive results. The source made the active and inactive calls.

The test system of this experiment is HL-60(TB) leukemia. As to the kind of experiment: NCI-60 one-dose screen, 48 h (100 = growth as untreated, 0 = no growth, -100 = all killed). The following applies: 10 µM unless noted.
On to `Cc1cc(=O)oc2cc(OCCCOc3ccc(/C=C/C(=O)Nc4ccc(Br)cc4)cc3)ccc12`, for which the growth was 95.8%.
To `Fc1ccccc1/C=C(/C1=NCCN1)n1cnc2ccccc21` belongs 94.5%; to `CCN(CC)c1ccc2cc(C(=O)NCCOCCOCCOCCn3cc(CCC(=O)Nc4ccc(C(=O)c5ccc(NC(=O)OC(C)(C)C)cc5)cc4)nn3)c(=O)oc2c1`, 37%; to `C#C[C@]1(O)CC[C@H]2[C@@H]3CC=C4c5sc(Nc6ccc(Cl)cn6)nc5CC[C@]4(C)[C@H]3CC[C@@]21C`, 6.4% (active).
Next, `NS(=O)(=O)c1ccc(Nc2nc(SCc3ccccc3)nc3ccccc23)cc1`: 60.5%; `CS(=O)(=O)c1ccc(-n2cc(/C=N/O)c(-c3ccccc3)n2)cc1`: -45.8% (active).
Next, `CC(C)Sc1nc(NC2CC2)c(C#N)c(-c2ccccc2)n1`: 112%; `C#CCOc1cccc(/C(N)=N/C(N)=N/c2nc3ccccc3s2)c1`: 88.8%.
In the case of `CNC(=O)c1cc(-n2ccc3cc(NC(=O)Nc4ccc(N5CCN(C)CC5)c(C(F)(F)F)c4)ccc32)ccn1`, the growth was 65.8%.
To `COc1ccc(C(=O)n2cc(C=O)c3ccccc32)cc1` belongs 93.7%; to `Cc1cc2nc(C(Cl)Cl)nc(-c3cccs3)n2n1`, -25.4% (active).
For the compound `C#CCOc1ccc(/C=N/Nc2nc(-c3cc4cc(Br)cc(Br)c4oc3=O)cs2)cc1`, the growth is 85.9%.
Turning to `CN(C)S(=O)(=O)c1ccc(-c2nc(C(Cl)Cl)nc3cc(-c4ccc(F)cc4)nn23)cc1`, the growth is 6.96% (active).
With `NC(=O)c1c(NC(=O)c2ccccc2C(F)(F)F)sc2c1CCC(=O)C2`, the growth is 1.97% (active).
Take `Cn1nc(Nc2ccccc2)c(C(=O)NN)c1N`: the growth was 105%.
As to `O=C(CSc1nc2ccccc2c(=O)n1-c1ccccc1)N/N=C/c1ccc(Oc2ccc(Cl)cc2)cc1`, the growth is 106%.
With `CS(=O)(=O)c1ccc(/C(=N/N=C(N)N)c2ccc(Cl)cc2)cc1`, the growth was 80%.
Turning to `CNC(=O)c1cc(-n2ccc3cc(NC(=O)Nc4ccc(N5CCOCC5)c(C(F)(F)F)c4)ccc32)ccn1`, the growth was -37.1% (active).
As for `COc1ccc2c(ccn2C(=O)N2c3ccccc3Sc3ccccc32)c1`, the growth is 13.7%.
With `COc1ccc([C@@H]2C(=O)N(c3cc(OC)c(OC)c(OC)c3)[C@H]2c2ccc(OC)c(O)c2)cc1`, the growth is 2.64% (active).
Turning to `COC(=O)c1[nH]nc2c1C1(C(=O)c3cccc4cccc1c34)C(C#N)=C(N)O2` (stereo not given), the growth is 82.5%.
Turning to `CC(Nc1c(C#N)cnc2ccc(-c3cncc(-c4n[nH]c(=O)o4)c3)cc12)c1ccccc1` (stereo not given), the growth is 14.9%.
For the compound `O=C1c2c(O)cc(O)cc2O[C@@H](c2ccc(O)cc2)[C@@H]1c1c(O)cc(O)c2c(=O)cc(-c3ccc(O)c(O)c3)oc12`, the growth was 103%.
On to `CCOC(=O)c1nn(-c2ccccc2)c(=O)c2c(N)c(C#N)c(-c3cccs3)cc12`, for which the growth is 113%.
As to `CC(=O)OC[C@]12CC[C@@H](C(=O)/C=C/c3cccnc3)[C@@H]1[C@H]1CC[C@@H]3[C@@]4(C)CC[C@H](OC(C)=O)C(C)(C)[C@@H]4CC[C@@]3(C)[C@]1(C)CC2`, the growth was -15.1% (active).
Regarding `CCNCc1c(-c2cccc(OC(F)(F)F)c2)[nH]c2ccc(N3CCCC3)cc2c1=O`, the growth is -8.31% (active).
Take `COc1ccc2c(c1)Oc1nc(N)c(C#N)c(N)c1C2Sc1ccc(C)cc1` (stereo not given): the growth was -22.3% (active).
Next, `Nc1nc(-c2cccc([N+](=O)[O-])c2)c(N=Nc2ccc(Br)cc2)s1`: 100%.
In the case of `O=C(/C=C/c1cccc(Br)c1)c1cccc(OCCCCOc2cccc(C(=O)/C=C/c3cccc(Br)c3)c2)c1`, the growth was 95.3%.
As for `CC[C@@](C)(NC(=O)C(C)(C)NC(=O)[C@@H](NC(=O)[C@@H]1CCCN1C(=O)C(C)(C)NC(=O)[C@H](CC(C)C)NC(=O)CNC(=O)C(C)(C)NC(=O)[C@@H](NC(=O)C(C)(C)NC(=O)[C@H](CCC(N)=O)NC(=O)[C@H](C)NC(=O)C(C)(C)NC(=O)[C@H](C)NC(=O)C(C)(C)NC(=O)[C@@H]1CCCN1C(=O)C(C)(C)NC(C)=O)C(C)C)C(C)C)C(=O)N[C@@H](CCC(N)=O)C(=O)N[C@@H](CCC(N)=O)C(=O)N[C@H](CO)Cc1ccccc1`, the growth is -50.8% [4.25 µM] (active).
To `CC(Nc1c(C#N)cnc2ccc(-c3cnc(N)nc3)cc12)c1ccccc1` (stereo not given) belongs 20.1%; to `N[C@@H](Cc1cn(-c2c3ccccc3nc3ccccc23)nn1)C(=O)O`, 95.5%.
In the case of `O=S(=O)(Nc1ccc(-n2cnc3cc(-c4ccc(O)cc4)ccc32)cc1)C1CC1`, the growth was 56.9%.
As for `CN(C)CCCOc1c2ccccc2nc2c1oc1ccc(Cl)cc12`, the growth is 9.14% (active).
Next, `COc1cccc(-c2nn(-c3ccccc3)cc2-c2ccnc(N3CCN(C(=O)Nc4ccc(F)cc4)CC3)c2)c1`: 11.2%.
Take `COc1ccc(C(=O)c2c(N)c(C#N)cn2-c2cccc(OC)c2)cc1`: the growth is 3.83% (active).
`CCCCc1nc2c(N)nc3ccccc3c2n1Cc1ccc(OC)cc1`: the growth was 31%.
Next, `O=C1[C@@H]2Cc3c([nH]c4ccccc34)[C@H](c3ccc(Cl)cc3)N2C(=O)CN1C1CCN(Cc2ccccc2)CC1`: 17.6%.
`Cc1cc(C(NC(=O)CCCCCNc2cccc3c2C(=O)N(C2CCC(=O)NC2=O)C3=O)c2cccnc2)c(O)c2ncccc12` (stereo not given): the growth is -31% (active).
`CC(C)C[C@H]1C(=O)O[C@H](C(C)C)C(=O)N(C)[C@@H](C(C)C)C(=O)O[C@H](C(C)C)C(=O)N(C)[C@@H](C(C)C)C(=O)O[C@H](C(C)C)C(=O)N1C`: the growth was -51.3% (active).
